# Measured values as given in publication PMC7826789 (International Journal of Molecular Sciences, 2021).
compound,measurement,setting,value
COc1cc(C=NNc2ncnc3c2cnn3-c2ccccc2)ccc1O [GW513184X],Kinases covered,AurkA,AurkA
COc1cc(-c2cncc(-c3cnn(C4CCNCC4)c3)c2)cc(OC)c1OC [K05908],Kinases covered,BMPR1A,BMPR1A
same,Kinases covered,BMPR1B,BMPR1B
CC(C)N1CC(=O)N(C)c2cnc(Nc3cccc(S(=O)(=O)CCN4CCOCC4)c3)nc21 [BI00009348],Kinases covered,BMPR2,BMPR2
C=CC(=O)Nc1cc(-n2c(=O)ccc3cnc4ccc(-c5ccc(NS(C)(=O)=O)cc5)cc4c32)ccc1C [BMX-IN-1],Kinases covered,BMX,BMX
same,Kinases covered,BTK,BTK
COc1ccc2[nH]c3c4[nH]c5ccc(OC)cc5c4c4c(c3c2c1)C(=O)NC4=O [GW296115X],Kinases covered,BRSK1,BRSK1
same,Kinases covered,BRSK2,BRSK2
COc1cc2ncnc(Nc3ccc(F)c(Cl)c3)c2cc1O[C@H]1CC[C@H](N)CC1 [BIBW3133BS],Kinases covered,BUB1,BUB1
C#Cc1cccc(Nc2ncnc3cc(OC)c(OC4CCN(C)CC4)cc23)c1 [BI00007366],Kinases covered,BUB1,BUB1
CN(C)C/C=C/C(=O)Nc1ccc(C(=O)N2CCC[C@@H](Nc3ncc(Cl)c(-c4c[nH]c5ccccc45)n3)C2)cc1 [THZ531],Kinases covered,CDK12,CDK12
same,Kinases covered,CDK13,CDK13
COC[C@@H](C)N[C@H]1CC[C@H](Nc2cc(-c3cccc(NCC4(C#N)CCOCC4)n3)c(Cl)cn2)CC1 [NVP-2],Kinases covered,CDK13,CDK13
same,Kinases covered,CDK9,CDK9
Cn1cc(-c2ccc(-c3cncc(Cl)c3N3CCC4(CCNC4=O)CC3)cc2)cn1 [CCT251545],Kinases covered,CDK19,CDK19
same,Kinases covered,CDK8,CDK8
Cn1ncc2cc(-c3cnc(N)c(Cl)c3N3CCC4(CCNC4=O)CC3)ccc21 [CCT251921],Kinases covered,CDK19,CDK19
same,Kinases covered,CDK8,CDK8
CC(C)COC(=O)c1ccc2c(c1)/C(=C/Nc1ccc(S(N)(=O)=O)cc1)C(=O)N2 [GW416981X],Kinases covered,CDK3,CDK3
CCC(NN(C)C)=C1C(=O)Nc2ccc(C(C)=O)cc21 [BI00036838],Kinases covered,CDK7,CDK7
CN(C)C/C=C/C(=O)Nc1ccc(C(=O)Nc2cccc(Nc3ncc(Cl)c(-c4c[nH]c5ccccc45)n3)c2)cc1 [THZ1],Kinases covered,CDK7,CDK7
